The record followed here is PubChem BioAssay (Tox21).

Each structure is given as a SMILES string. Values joined by “and” are separate entries in the source; they are usually repeats but may differ in a detail not shown here. Equal entries are not always repeated. Records with an inconclusive call do not appear. Where a call stands in place of a potency, no number is given. A structure can be active in one record and inactive in another. Active and inactive are the calls of the source. Calls come from the whole dose curve; as a rule, active = well fitted activation curve with a large enough effect in the repeat runs; inconclusive = weak or mixed curves; inactive = flat fitted curve, though single readings scatter.
Potency is the fitted concentration of half-maximal effect.

A short description of the experiment: A CellTox Green Cytotoxicity Assay to monitor cytotoxicity in HepG2 cells - 16 hour (AID 1224876). Note: nearly all actives have a fitted effect of over 45% in size. To be noted: CellTox Green fluorescence; series mostly up to 76.8 µM; cytotoxicity increase: at the top concentration. The text has this:
National Center for Advancing Translational Sciences [NCATS]
NIH Chemical Genomics Center [NCGC]
U.S. Environmental Protection Agency [EPA]
National Institutes of Environmental Health Sciences [NIEHS]
National Toxicology Program [NTP]
Cell-based models are critical for drug discovery. Determining the natural cytotoxic effects resulting from test compounds is an essential research activity. A CellTox Green Cytotoxicity Assay to monitor cytotoxicity in real time of continues cell culture during 40 hours of the compound treatment was used to screen Tox21 10K library compounds in HepG2 cells. CellTox Green Cytotoxicity Assay is a nonlytic, homogeneous, biofluorescent method to measure cytotoxicity in cell culture after experimental manipulation. The assay system uses a proprietary asymmetric cyanine dye that is excluded from viable cells but preferentially stains the dead cell's DNA. […] Viable cells produce no appreciable increases in fluorescence. Therefore, the fluorescence signal produced by the binding interaction with dead cell DNA is proportional to cytotoxicity.
The mixture of HepG2 cell suspension and reagents were dispensed at 600cells/6 ul/well in 1536-well tissue culture treated black solid bottom plates using a Multidrop dispenser. After the assay plates were incubated at a 37 C/5% CO2 incubator for 5 hours, 23 nL of compounds dissolved in DMSO, positive and negative controls was transferred to the assay plate by a pintool work station. The plates were incubated at 37 C for 40 hours. The fluorescence intensity were measured at 0h, 8h, 16h, 24h, 32h and 40h time points using ViewLux plate reader during compound treatment.
On to `C=C[C@H]1CN2CC[C@H]1C[C@H]2[C@H](O)c1ccnc2ccc(OC)cc12`, for which the Potency entry is “inactive”.

With `C=CN1CCCC1=O`, the Potency entry is “inactive”.

For the compound `Cc1cccc(Nc2ccccc2C(=O)O)c1C`, the Potency entry is “inactive”.

`O=C(O)c1ccc(O)cc1`: the Potency entry was “inactive”.

On to `C1CN(SSN2CCOCC2)CCO1`, for which the “cytotoxicity increase” value was -2.52% (inactive).

Take `CC1(C)C(C=C(Cl)Cl)C1C(=O)OCc1cccc(Oc2ccccc2)c1` (stereo not given): the Potency entry is “inactive”.

`COC(=O)c1ccc(C)cc1`: the Potency result is “inactive”.

With `CN(Cc1cnc2nc(N)nc(N)c2n1)c1ccc(C(=O)N[C@@H](CCC(=O)O)C(=O)O)cc1`, the Potency entry was “inactive”.

For the compound `CC(=O)Nc1ccc2c(c1)Cc1cc(NC(C)=O)ccc1-2`, the Potency result was “inactive”.

Turning to `O=C(CCCN1CCC(O)(c2ccc(Cl)cc2)CC1)c1ccc(F)cc1`, the Potency is 43.6 µM (active) and inactive.

Turning to `CC(=O)[C@@]1(O)CC[C@H]2[C@@H]3C[C@H](C)C4=CC(=O)C=C[C@]4(C)[C@@]3(F)[C@@H](O)C[C@@]21C`, the Potency result is “inactive”.

With `CC1(C)O[C@@H]2C[C@H]3[C@@H]4C[C@H](F)C5=CC(=O)C=C[C@]5(C)[C@@]4(F)[C@@H](O)C[C@]3(C)[C@]2(C(=O)CO)O1`, the Potency result is “inactive”.

For `CCC(=O)O[C@H]1[C@H](O[C@@H]2[C@@H](C)[C@H](O[C@H]3C[C@@](C)(OC)[C@@H](O)[C@H](C)O3)[C@@H](C)C(=O)O[C@H](CC)[C@@](C)(O)[C@H](O)[C@@H](C)C(=O)[C@H](C)C[C@@]2(C)O)O[C@H](C)C[C@@H]1N(C)C`, the Potency entry is “inactive”.

Consider `c1ccc2c(c1)ccc1cc3c(ccc4ccccc43)cc12`, for which the Potency result was “inactive”.

On to `CCCCCCCCCCC(CO)CCCCCCCC` (stereo not given), for which the Potency entry is “inactive”.

Turning to `CC1(C)NC(=O)N(c2ccc([N+](=O)[O-])c(C(F)(F)F)c2)C1=O`, the Potency entry is “inactive”.

As for `CC(C)(C)c1cccc(C(C)(C)C)c1O`, the Potency entry is “inactive”.

With `CCC(Cc1c(I)cc(I)c(N)c1I)C(=O)O` (stereo not given), the Potency result was “inactive”.

With `O=C(O)c1cc(=O)[nH]c(=O)[nH]1`, the Potency entry was “inactive”.

In the case of `Cc1ccc([N+](=O)[O-])c(C)c1`, the Potency entry is “inactive”.

With `COc1ccc(C(=O)c2ccccc2O)c(O)c1`, the Potency result was “inactive”.

Regarding `CNC[C@H](O)c1ccc(O)c(O)c1`, the Potency result is “inactive”.

Turning to `CC1(C)OC(=O)NC1=O`, the Potency entry was “inactive”.

Regarding `OC[C@H]1O[C@@H]2O[C@H]3[C@H](O)[C@@H](O)[C@@H](O[C@H]4[C@H](O)[C@@H](O)[C@@H](O[C@H]5[C@H](O)[C@@H](O)[C@@H](O[C@H]6[C@H](O)[C@@H](O)[C@@H](O[C@H]7[C@H](O)[C@@H](O)[C@@H](O[C@H]1[C@H](O)[C@H]2O)O[C@@H]7CO)O[C@@H]6CO)O[C@@H]5CO)O[C@@H]4CO)O[C@@H]3CO`, the Potency result is “inactive”.

For the compound `C[C@]12CC[C@@H]3c4ccc(O)cc4CC[C@H]3[C@@H]1CC[C@@H]2O`, the Potency entry is “inactive”.

As to `c1ccc2ncccc2c1`, the Potency result is “inactive”.

Take `CCCCCC=O`: the “cytotoxicity increase” value was -0.0277% (inactive).

With `C=C[C@H]1CN2CC[C@H]1C[C@@H]2[C@@H](O)c1ccnc2ccc(OC)cc12`, the Potency result is “inactive”.

`COC(=O)CC(=O)OC`: the Potency entry is “inactive”.

Take `CCO[Si](CCCNC(N)=O)(OCC)OCC`: the Potency entry is “inactive”.

`Nc1ccc2c(c1)C(=O)c1ccccc1C2=O`: the Potency result is “inactive”.

As to `Nc1cc(Cl)c(N)c(Cl)c1`, the Potency result is “inactive”.

For `NCCN`, the Potency entry was “inactive”.

For the compound `COCCOCCOCCO`, the Potency entry was “inactive”.

Take `ClC/C=C/CCl`: the Potency entry is “inactive”.

On to `CN(C)CCCN1c2ccccc2Sc2ccc(Cl)cc21`, for which the Potency was 49 µM (active) and 21.3 µM (active).

As to `FC(F)(F)C(Cl)Br` (stereo not given), the Potency result is “inactive”.

On to `Cc1ccc(N)c([N+](=O)[O-])c1`, for which the Potency entry is “inactive”.

On to `OC[C@@H](O)[C@@H](O[C@@H]1O[C@H](CO)[C@H](O)[C@H](O)[C@H]1O)[C@H](O)[C@@H](O)CO`, for which the Potency entry is “inactive”.

Regarding `C=C[C@@]1(C)CC(=O)[C@]2(O)[C@@]3(C)[C@@H](O)CCC(C)(C)[C@@H]3[C@H](O)[C@H](OC(C)=O)[C@@]2(C)O1`, the Potency entry was “inactive”.
